Measured values reported in PubChem BioAssay.
Calls of active or inactive are those of the source.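 The calls were made as follows: active = inhibition at or above 50% relative to wild type and mutant plate controls; inactive = inhibition below 50%.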

test: inhibitors of Chlamydomonas gravitaxis, primary screen, whole organism, Chlamydomonas reinhardtii, WT vs cilia-less mutant, absorbance, 96-well (AID 463189); details: OD600 absorbance, 2 days, at 10 µM, stronger effect = higher value;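 also: 0% = wild type cc124 cells in DMSO and 100% = ciliumless bld1 mutant cells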

SMILES | inhibition
COc1cc(C[C@@H](C)N)c(OC)cc1I | -7.2% (inactive)
NCC(O)c1ccc(O)cc1 (stereo unspecified) | 5.37% (inactive)
NC(=O)c1cc(N2CC2)c([N+](=O)[O-])cc1[N+](=O)[O-] | -4% (inactive)
S=C(NC1CCCCC1)N1CCC(c2cnc[nH]2)CC1 | 12.6% (inactive)
Oc1cc2c(cc1O)[C@H]1c3ccccc3CN[C@@H]1CC2 | -2.75% (inactive)
C=CCN1CC[C@]23c4c5ccc(O)c4O[C@H]2/C(=N/NC(=O)c2ccccc2)CC[C@@]3(O)[C@H]1C5 | 2.64% (inactive)
CCN1C[C@]2(C)CC[C@H](O)[C@@]34C5C[C@@H]6[C@@H](OC)C[C@@](O)(C5[C@H]6O)[C@@H](CC23)C14 (stereo partly specified) | 7.34% (inactive)
Clc1cccc(N2CCNCC2)c1 | 1.7% (inactive)
O=C(Cc1ccc(Cl)c(Cl)c1)N1CCCCC1CN1CCCC1 (stereo unspecified) | 1.42% (inactive)
C=C(C)[C@H]1CN[C@H](C(=O)O)[C@H]1CC(=O)O | -2.25% (inactive)
CC(C)Oc1cccnc1N(C)C1CCN(Cc2ccccc2)CC1 | 54.9% (active)
CCCn1c(C)c(C(=O)c2ccc3ccccc3c2)c2ccccc21 | 18.5% (inactive)
Nc1ccc(CCN2CCN(c3cccc(C(F)(F)F)c3)CC2)cc1 | 40.5% (inactive)
CC(Cc1ccc(OCC(=O)O)cc1)NCC(O)c1cccc(Cl)c1 (stereo unspecified) | 1% (inactive)
NCCc1ccc(S(=O)(=O)F)cc1 | 0.651% (inactive)
CC(C)CC(NP(=O)(O)O[C@@H]1O[C@@H](C)[C@H](O)[C@@H](O)[C@H]1O)C(=O)NC(Cc1c[nH]c2ccccc12)C(=O)O (stereo partly specified) | 5.76% (inactive)
